Each structure is given as a SMILES string.

In general, residual activity refers to the signal under treatment as a percentage of the control signal.

In this test the target is Protein kinase C theta type (Homo sapiens) (UniProt Q04759). Conditions: at 1 µM.
Protein kinase C theta type (Homo sapiens), sequence (Q04759 whole entry, looked up): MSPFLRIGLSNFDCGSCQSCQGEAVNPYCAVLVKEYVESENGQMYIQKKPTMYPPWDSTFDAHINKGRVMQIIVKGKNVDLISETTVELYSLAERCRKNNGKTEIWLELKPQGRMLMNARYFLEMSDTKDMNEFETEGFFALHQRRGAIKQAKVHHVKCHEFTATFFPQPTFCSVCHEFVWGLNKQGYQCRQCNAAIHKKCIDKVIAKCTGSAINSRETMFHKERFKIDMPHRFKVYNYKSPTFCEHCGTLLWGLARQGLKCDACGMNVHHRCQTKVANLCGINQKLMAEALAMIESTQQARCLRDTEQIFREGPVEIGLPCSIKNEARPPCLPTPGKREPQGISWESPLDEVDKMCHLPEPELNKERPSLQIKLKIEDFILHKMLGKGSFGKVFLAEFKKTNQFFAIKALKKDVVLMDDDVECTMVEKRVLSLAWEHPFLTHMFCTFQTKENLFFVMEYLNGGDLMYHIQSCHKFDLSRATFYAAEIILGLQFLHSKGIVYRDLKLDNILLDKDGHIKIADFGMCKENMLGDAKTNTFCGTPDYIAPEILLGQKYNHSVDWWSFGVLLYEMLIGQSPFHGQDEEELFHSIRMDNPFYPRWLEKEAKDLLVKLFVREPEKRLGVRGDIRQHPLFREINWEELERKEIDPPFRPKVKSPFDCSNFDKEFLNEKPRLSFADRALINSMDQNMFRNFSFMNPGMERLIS
As to `COc1ccc(CNc2nc(N(CCO)CCO)nc3c2ncn3C(C)C)cc1`, the residual activity was 4%.
In the case of `O=Nc1c(-c2c(O)[nH]c3ccccc23)[nH]c2ccccc12`, the residual activity amounted to 81%.
On to `O=c1c2ccccc2[nH]c(=S)n1CCN1CCC(=C(c2ccc(F)cc2)c2ccc(F)cc2)CC1`, for which the residual activity stood at 110%.
On to `c1ccc(-c2n[nH]cc2-c2ccnc3ccccc23)nc1`, for which the residual activity stood at 97%.
The same measure for `Cn1nc2c3c(cccc31)C(=O)c1ccccc1-2`: 97%; for `CC#CC(=O)Nc1cc2c(Nc3ccc(F)c(Cl)c3)ncnc2cn1`: 96%; for `CNc1cc2c(Nc3cccc(Br)c3)ncnc2cn1`: 100%.
The value for `NC(=O)c1ccc2[nH]c(-c3ccc(Oc4ccc(Cl)cc4)cc3)nc2c1` was 85%; that for `CCN(CC)CCCCN1c2ccccc2Oc2ccc(Cl)cc21` was 123%; that for `CN(C)c1ccc(/C=C2\C(=O)Nc3ccccc32)cc1` was 117%.
The same measure for `COc1cc2ncnc(N3CCN(C(=O)Nc4ccc(Oc5ccccc5)cc4)CC3)c2cc1OC`: 94%; for `Oc1c2ccccc2c2c3c(cccc13)N=N2`: 90%.
In the case of `CC(=O)c1ccc(N2CCOCC2)cc1O`, the residual activity came out at 109%.
The value for `Oc1ccc(-c2nc(-c3ccc(F)cc3)c(-c3ccncc3)[nH]2)cc1` was 101%.
Consider `Cc1ccc(NC2=CC(=O)c3sc(C)nc3C2=O)cc1`, for which the residual activity was determined as 88%.
Regarding `Cn1cc(/C=C2\C(=O)Nc3ccc(S(N)(=O)=O)cc32)c2ccccc21`, the residual activity worked out at 84%.
The value for `CC(C)n1cnc2c(NCc3ccccc3)nc(NCCCO)nc21` was 91%; that for `Cc1cncc2cccc(S(=O)(=O)N3CCCN(C(=O)CN)C[C@H]3C)c12` was 21%; that for `Ic1cccc(CSc2nnc(-c3ccncc3)o2)c1` was 68%.

(Values after ChEMBL document CHEMBL2218924, “A broad activity screen in support of a chemogenomic map for kinase signalling research and drug discovery” (Biochem J, 2013).)
